From PubChem BioAssay (EPA / NIEHS)
Activity calls are given as the source filed them. How the source made its calls: active means hit-call score of the fitted dose curve at least 0.9, where 1 is the maximum; inactive means score below 0.9.

What was measured:
[1] = read-out: Monokine induced gamma interferon (MIG), CXCL9 (gene 4283); assay: BSK_3C_MIG: BioMAP Diversity Plus: 3C Assay for Monokine induced gamma interferon (MIG) Biomarker Activity (AID 2283021); conditions: primary human endothelial cells (HUVEC); actives raise or lower the signal;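 on AC50: MIG protein level measured by immunoassay in the treated endothelial cultures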
How it was run: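 HUVEC, 3C system; 24 h chemical exposure; MIG by ELISA; bidirectional fit vs DMSO baseline.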

[2] = BSK_3C_SRB: Viability Assessment in the BioMAP Diversity Plus: 3C Assay (AID 2283023); conditions: primary human endothelial cells (HUVEC);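 further: fitted both ways against DMSO so a hit may be signal rise or drop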
How it was run: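 Human umbilical vein endothelial cells in the 3C system, treated 24 h. Total protein measured by 0.1% sulforhodamine B staining after 10% TCA fixation, read at 560 nm; bidirectional fit versus DMSO.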

[3] = read-out: Matrix Metallopeptidase 1 (MMP1), MMP1 (gene 4312); assay: BSK_BE3C_MMP1: BioMAP Diversity Plus: BE3C Assay for Matrix Metallopeptidase 1 (MMP1) Biomarker Activity (AID 2283024); conditions: primary human bronchial epithelial cells; actives raise or lower the signal
How it was run: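 ELISA read-out of MMP1 in human lung bronchial epithelial primary cultures, 24 h post-dose; bidirectional curve fit vs DMSO baseline, gain or loss of signal scored.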

[4] = BSK_3C_Vis: BioMAP Diversity Plus: 3C Assay for Morphology Visualization (AID 2283025); conditions: primary human endothelial cells (HUVEC);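 further: fitted both ways so gain or loss versus DMSO counts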;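 on AC50: light microscopy image of cell morphology used as background control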
How it was run: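 HUVEC, 3C system; light microscopy of morphology at 24 h post-dose. Bidirectional fit vs DMSO baseline. Secondary readout, background-control function.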

[5] = read-out: Pselectin, SELP (gene 6403); assay: BSK_4H_Pselectin: BioMAP Diversity Plus: 4H Assay for Pselectin Biomarker Activity (AID 2283026); conditions: primary human endothelial cells (HUVEC); actives raise or lower the signal
How it was run: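 HUVEC, 24 h chemical exposure; P-selectin read by ELISA. Bidirectional curve fit vs DMSO baseline; gain or loss of signal scored.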

[6] = BSK_4H_SRB: Viability Assessment in the BioMAP Diversity Plus: 4H Assay (AID 2283027); conditions: primary human endothelial cells (HUVEC);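 further: cells exposed to compound for 24 h before staining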;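 on AC50: curves fitted both ways versus DMSO so AC50 may be loss or gain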
How it was run: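 Cytotoxicity read-out in primary human endothelial cells: after 24 h compound exposure, cells were TCA-fixed (10%), stained with 0.1% SRB and absorbance taken at 560 nm. Values fitted in both directions relative to DMSO.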

[7] = BSK_BE3C_SRB: Viability Assessment in the BioMAP Diversity Plus: BE3C Assay (AID 2283028); conditions: primary human bronchial epithelial cells;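 on AC50: fitted both ways so AC50 may mark signal gain or loss versus DMSO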
How it was run: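 Human bronchial epithelial primary cells in confluent culture, 24 h after chemical dosing; total protein by 0.1% SRB staining after 10% TCA fixation, read at 560 nm. Bidirectional fitting versus DMSO baseline.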

[8] = read-out: Thrombomodulin, THBD (gene 7056); assay: BSK_3C_Thrombomodulin: BioMAP Diversity Plus: 3C Assay for Thrombomodulin Biomarker Activity (AID 2283029); conditions: primary human endothelial cells (HUVEC); actives raise or lower the signal
How it was run: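 HUVEC, 3C conditions; compound 24 h; thrombomodulin by ELISA; bidirectional curve fit vs DMSO baseline; parallel SRB total-protein staining for cytotoxicity.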

[9] = read-out: Urokinase-type plasminogen activator receptor (uPAR), PLAUR (gene 5329); assay: BSK_4H_uPAR: BioMAP Diversity Plus: 4H Assay for Urokinase-type plasminogen activator receptor (uPAR) Biomarker Activity (AID 2283030); conditions: primary human endothelial cells (HUVEC); actives raise or lower the signal
How it was run: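 Human umbilical vein endothelial cells in the 4H system, 24 h after chemical dosing. Cell-surface uPAR measured by ELISA, fitted in both directions versus DMSO; cytotoxicity checked by SRB total protein in parallel cultures.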

[10] = read-out: Vascular endothelial growth factor receptor 2 (Homo sapiens) (UniProt P35968); assay: BSK_4H_VEGFRII: BioMAP Diversity Plus: 4H Assay for Vascular endothelial growth factor receptor 2 (VEGFR2) Biomarker Activity (AID 2283031); conditions: primary human endothelial cells (HUVEC); actives raise or lower the signal;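 on AC50: cell-surface VEGFR2 protein level quantified by ELISA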
How it was run: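 Primary human umbilical vein endothelial cells (4H system), 24 h exposure; cell-surface VEGFR2 measured by ELISA. Bidirectional fitting versus DMSO; cytotoxicity checked in parallel by SRB total-protein staining.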

[11] = read-out: Human Leukocyte Antigen - DR isotype (HLADR), HLA-DRA (gene 3122); assay: BSK_BE3C_HLADR: BioMAP Diversity Plus: BE3C Assay for Human Leukocyte Antigen - DR isotype (HLADR) Biomarker Activity (AID 2283032); conditions: primary human bronchial epithelial cells; actives raise or lower the signal
How it was run: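 Primary human bronchial epithelial cells (BE3C); 24 h chemical exposure; HLA-DR by ELISA; bidirectional curve fit vs DMSO baseline.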

[12] = read-out: Vascular cell adhesion molecule 1 (VCAM1), VCAM1 (gene 7412); assay: BSK_4H_VCAM1: BioMAP Diversity Plus: 4H Assay for Vascular cell adhesion molecule 1 (VCAM1) Biomarker Activity (AID 2283033); conditions: primary human endothelial cells (HUVEC); actives raise or lower the signal
How it was run: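 HUVEC, 24 h post-dose; VCAM-1 by ELISA. Bidirectional curve fit vs DMSO baseline. Parallel SRB total-protein stain (0.1% SRB after 10% TCA fixation, 560 nm) for cytotoxicity.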

[13] = read-out: Interferon-gamma inducible Protein 10 (IP10), CXCL10 (gene 3627); assay: BSK_BE3C_IP10: BioMAP Diversity Plus: BE3C Assay for Interferon-gamma inducible Protein 10 (IP10) Biomarker Activity (AID 2283034); conditions: primary human bronchial epithelial cells; actives raise or lower the signal
How it was run: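 ELISA readout of IP-10 in BE3C system: primary human bronchial epithelial cells, 24 h post-dosing; bidirectional curve fit vs DMSO baseline.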

[14] = read-out: Monokine induced gamma interferon (MIG), CXCL9 (gene 4283); assay: BSK_BE3C_MIG: BioMAP Diversity Plus: BE3C Assay for Monokine induced gamma interferon (MIG) Biomarker Activity (AID 2283035); conditions: primary human bronchial epithelial cells; actives raise or lower the signal
How it was run: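 ELISA quantified MIG after 24 h exposure of primary bronchial epithelial cultures, analysed in both directions relative to DMSO. Cytotoxicity tracked in parallel cultures by sulforhodamine B staining.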

[15] = read-out: Plasminogen activator inhibitor-1 (PAI1), SERPINE1 (gene 5054); assay: BSK_BE3C_PAI1: BioMAP Diversity Plus: BE3C Assay for Plasminogen activator inhibitor-1 (PAI1) Biomarker Activity (AID 2283037); conditions: primary human bronchial epithelial cells; actives raise or lower the signal
How it was run: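 ELISA read-out of PAI-1 from human bronchial epithelial primary cells, 24 h post-dosing; bidirectional curve fit vs DMSO baseline, gain or loss of signal scored.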

[16] = read-out: urokinase plasminogen activator (uPA), PLAU (gene 5328); assay: BSK_BE3C_uPA: BioMAP Diversity Plus: BE3C Assay for urokinase plasminogen activator (uPA) Biomarker Activity (AID 2283038); conditions: primary human bronchial epithelial cells; actives raise or lower the signal
How it was run: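 Primary human bronchial epithelial cells, uPA measured by ELISA 24 h after dosing. Bidirectional change relative to DMSO; cytotoxicity checked in parallel cultures by sulforhodamine B total-protein staining.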

[17] = read-out: Urokinase-type plasminogen activator receptor (uPAR), PLAUR (gene 5329); assay: BSK_BE3C_uPAR: BioMAP Diversity Plus: BE3C Assay for Urokinase-type plasminogen activator receptor (uPAR) Biomarker Activity (AID 2283039); conditions: primary human bronchial epithelial cells; actives raise or lower the signal
How it was run: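 ELISA readout of uPAR on human lung primary bronchial epithelial cells, 24 h post-dosing. Bidirectional curve fit relative to DMSO vehicle baseline; gain or loss of signal both scored.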

[18] = read-out: Interleukin-6 (IL6), IL6 (gene 3569); assay: BSK_CASM3C_IL6: BioMAP Diversity Plus: CASM3C Assay for Interleukin-6 (IL6) Biomarker Activity for (AID 2283040); conditions: primary human coronary artery smooth muscle cells; actives raise or lower the signal
[19] = read-out: Transforming growth factor beta 1 (TGFb1), TGFB1 (gene 7040); assay: BSK_BE3C_TGFb1: BioMAP Diversity Plus: BE3C Assay for Transforming growth factor beta 1 (TGFb1) Biomarker Activity (AID 2283036); conditions: primary human bronchial epithelial cells; actives raise or lower the signal
How it was run: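 Read-out: ELISA for TGF-b1 in primary human bronchial epithelial cultures, 24 h post-dose. Bidirectional curve fitting vs DMSO control; gain or loss of signal both scored.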

Measured: AC50

OCCOCCO
not listed: [19]
inactive: all other assays above

COP(=S)(OC)SCN1C(=O)c2ccccc2C1=O
not listed: [19]
inactive: all other assays above

COc1cc(C=O)cc2c1[C@H](COC(N)=O)[C@]1(OC(C)=O)ON2C[C@H]2[C@@H]1N2C(C)=O
inactive: [8]
active: [1] 29.2 µM | [2] 6.86 µM | [3] 3.3 µM | [4] 10.3 µM | [5] 3.37 µM | [6] 3.17 µM | [7] 6.31 µM | [9] 1.14 µM | [10] 4.42 µM | [11] 1.74 µM | [12] 13.4 µM | [13] 2.72 µM | [14] 9.98 µM | [15] 1.99 µM | [16] 7.92 µM | [17] 6.18 µM | [18] 6.63 µM

Cn1cc(-c2ccccc2)c(=O)c(-c2cccc(C(F)(F)F)c2)c1
not listed: [19]
inactive: all other assays above

ClCCOCCCl
inactive: all assays above

Cc1cccc(N)c1N
active: [12] 13.6 µM
not listed: [19]
inactive: all other assays above

c1ccc2c(c1)oc1ccccc12
not listed: [19]
inactive: all other assays above

CCCCOC(=O)c1ccccc1C(=O)OCc1ccccc1
not listed: [19]
inactive: all other assays above

Cc1ccc(N)cc1
not listed: [19]
inactive: all other assays above

CCCCCCCCn1sccc1=O
active: [1] 11.6 µM | [2] 20.8 µM | [3] 15.1 µM | [4] 12.9 µM | [5] 8.69 µM | [6] 21 µM | [7] 12.8 µM | [8] 5.76 µM | [9] 10.5 µM | [11] 7.16 µM | [12] 9.24 µM | [13] 9.14 µM | [14] 13.6 µM | [19] 5.55 µM | [15] 7.33 µM | [16] 9.51 µM | [17] 12.9 µM | [18] 28.3 µM
inactive: [10]

N#CC(Br)Br
not listed: [19]
inactive: all other assays above

CC(C)(C)OOC(C)(C)CCC(C)(C)OOC(C)(C)C
not listed: [19]
inactive: all other assays above

C[N+](C)(C)CC1CO1 (configuration not stated)
inactive: all assays above

CCCCCOC(=O)c1ccccc1C(=O)OCCCCC
active: [2] 32.2 µM | [4] 39 µM | [5] 20 µM | [12] 18.5 µM
inactive: all other assays above

CC(C)(O)c1cnn2c(-c3ccc(F)c(-c4c(F)cccc4C#N)c3)cnc2n1
inactive: [1] | [3] | [9] | [10] | [12] | [18]
active: [2] 30.4 µM | [4] 37.5 µM | [5] 36.2 µM | [6] 28.9 µM | [7] 29.6 µM | [8] 22.7 µM | [11] 36.5 µM | [13] 31.7 µM | [14] 36.9 µM | [15] 32.1 µM | [16] 30.2 µM | [17] 36.5 µM

CCN(CC)CCO
not listed: [19]
inactive: all other assays above
